IMPase inh – qHTS Assay for Identifying the Cell-Membrane Permeable IMPase Inhibitors; CHO-M1 cells, IP1 accumulation, HTRF TR-FRET ratio; inhibition (IP1 accumulation), % at 46.1 µM; 120,000 tested, under 10 active; AID 901, 2007; active = well fitted curve in the direction sought with a large enough effect in the signal ratio, not every such curve was filed as active; inconclusive = small, poorly fitted or top-dose-only effect, or a change in a side signal; inactive = no such curve, though single readings can be large or run the other way; the % refers to the signal ratio;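 note: cells stimulated with carbachol in lithium chloride buffer; plate controls were DMSO basal wells for no effect and reference inhibitor wells for full effect; higher means more IMPase inhibition seen as more IP1 and lower FRET ratio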
Target sequence (P97697 whole entry, looked up): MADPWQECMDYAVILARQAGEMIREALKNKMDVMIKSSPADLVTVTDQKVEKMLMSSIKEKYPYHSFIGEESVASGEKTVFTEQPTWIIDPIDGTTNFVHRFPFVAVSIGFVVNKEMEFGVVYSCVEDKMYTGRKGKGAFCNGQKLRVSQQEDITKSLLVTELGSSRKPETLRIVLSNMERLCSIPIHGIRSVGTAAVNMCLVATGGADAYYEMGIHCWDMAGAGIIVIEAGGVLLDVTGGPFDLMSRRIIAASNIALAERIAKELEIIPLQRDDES
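Cellular IMPase inhibition is scored as a rise in cytosolic IP1, detected by competitive TR-FRET between d2-labelled IP1 and a europium anti-IP1 antibody. M1-expressing CHO cells were stimulated with carbachol for 30 min at 37C, with lithium (50 mM LiCl) present in the buffer.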
PNC assembly inh – High Content Assay for Compounds that inhibit the Assembly of the Perinucleolar Compartment | PC3M PTB-GFP, PNC prevalence imaging, 16 h; active compounds read low | 140,000 tested, 3.1% active | activity change (PNC), negative = inhibition, % at 10 µM | AID 2417, 2010;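 active = readout at or below -70, meaning at least 70% loss of cells showing the perinucleolar compartment, a nuclear body marking cancer cells; inconclusive = readout between -30 and a set limit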;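 note: plate controls were DMSO wells for no effect and camptothecin positive control wells for full effect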
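PC3M cells stably expressing PTB-GFP, 750–1000 cells/well, treated 16 h at 37 °C with compound (23 nl of library stock), in duplicate. After paraformaldehyde fixation and Hoechst stain, imaged at 20x; PNC prevalence scored by image analysis.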
ALOX12 inhib – qHTS Assay for Inhibitors of 12-hLO (12-human lipoxygenase). 150,000 tested, 0.12% active. Polyunsaturated fatty acid lipoxygenase ALOX12 (Homo sapiens), P18054. AID 1452, 2008. Potency, µM (highest dose often 57.1 µM), for inactives: at the top dose activity change, negative = inhibition, usual class: inhibitors. purified 12-hLO, xylenol orange hydroperoxide absorbance; note: potency is the fitted concentration of half-maximal effect; nearly all actives have a fitted effect of over 55% in size
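Lipoxygenase turnover measured by absorbance at 573 and 405 nm after Fe-XO development. Human 12hLO 150 nM, arachidonate 40 uM, pH 7.0 Hepes buffer with detergent; 15 min compound preincubation, 30 min reaction.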
IMPase Li cell – qHTS Assay for Identifying the Cell-Membrane Permeable IMPase Inhibitors: Potentiation with Lithium; Potency, µM (series often up to 59.4 µM), inactives show at the top dose activity, negative = IMPase inhibition, hits mostly inhibitors; CHO-M1 cells, IP1 TR-FRET (IP-One), carbachol + lithium; 210,000 tested, 0.35% active;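 note: IP1 builds up when IMPase is blocked and the TR-FRET signal falls; potency is the fitted concentration of half-maximal effect; plate controls were basal vehicle for no effect and high inhibitor control for full effect; nearly all actives have a fitted effect of over 50% in size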
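IP1 accumulation measured by competitive TR-FRET in lysed CHO-M1 cells after 30 min compound exposure at 37C, with a small lithium addition to potentiate weak responses. Hill-equation AC50 from ratio and donor-channel data.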
HPGD inh – qHTS Assay for Inhibitors of HPGD (15-Hydroxyprostaglandin Dehydrogenase). 15-hydroxyprostaglandin dehydrogenase [NAD(+)] (Homo sapiens), P15428. purified HPGD, NADH fluorescence kinetic, PGE2 substrate. Potency, µM, for the others: at the top dose activity change, negative = inhibition, most hits filed as inhibitors. 150,000 tested, 4.3% active. AID 894, 2007; active = well fitted inhibition curve with a large enough effect, not every such curve was filed as active; inconclusive = small, poorly fitted or top-dose-only effect, or another doubt; inactive = no such curve, though single readings can be large or run the other way; note: potency is the fitted concentration of half-maximal effect
Target sequence (P15428 whole entry, looked up): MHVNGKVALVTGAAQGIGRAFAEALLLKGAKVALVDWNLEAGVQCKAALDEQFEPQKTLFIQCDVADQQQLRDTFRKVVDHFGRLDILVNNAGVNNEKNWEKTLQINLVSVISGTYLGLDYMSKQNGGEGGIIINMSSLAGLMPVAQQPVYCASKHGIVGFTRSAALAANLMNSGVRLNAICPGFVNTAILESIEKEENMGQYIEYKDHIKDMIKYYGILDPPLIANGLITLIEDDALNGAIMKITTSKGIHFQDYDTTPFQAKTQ
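20 nM HPGD preincubated 15 min at room temperature with compound in 50 mM Tris-HCl pH 8, 0.01% Tween 20. Started with 1 mM NAD+ and 30 uM prostaglandin E2; NADH fluorescence (360/450 nm) read 5 times over 30-s intervals, last minus first.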
15-hLO-2 inh – qHTS Assay for Inhibitors of 15-hLO-2 (15-human lipoxygenase 2) | purified 15hLO-2, xylenol orange hydroperoxide absorbance | Potency, µM (series often up to 57.1 µM), for inactives: top-dose activity change, negative = inhibition, usual class: inhibitors | AID 881, 2007 | Polyunsaturated fatty acid lipoxygenase ALOX15B (Homo sapiens), O15296 | 110,000 tested, 0.56% active; note: potency is the fitted concentration of half-maximal effect; nearly all actives have a fitted effect of over 60% in size
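Purified human 15hLO-2 (50 nM final) preincubated with compounds 15 min at room temperature in 25 mM Hepes pH 7.5, 0.01% Triton X-100, then 45 uM arachidonic acid added for 90 min; hydroperoxide detected via ferrous/xylenol orange, 573/405 nm absorbance ratio.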
Numbers without * were called inactive; ? = inconclusive; . = not tested or not shown; [ ] = dose if it differs, or a comment. Shown are actives, neighbours in structure and some others; about 5.4% of the full set was active somewhere. Unless noted, calls come from the whole dose curve; as a rule, active = well fitted curve in the direction sought with a large enough effect; inconclusive = small, poorly fitted or top-dose-only effect, or another doubt; inactive = no such curve, though single readings can be large; an effect the other way counts as inactive or inconclusive. Unless noted, % is set by controls: 0 for no effect and ±100 for the full control effect.

SMILES	IMPase inh	PNC assembly inh	ALOX12 inhib	IMPase Li cell	HPGD inh	15-hLO-2 inh
O=c1c2ccccc2oc2cc(O)c(C3COCC(CO)C(O)C(O)C3O)c(O)c12 (centres undefined)	?	.	0%	2%	-7%	-3%
C[N@@+]1(CC[N@@+]2(C)CCC[C@H]2c2cccnc2)CCC[C@@H]1c1cccnc1	.	.	6%[11.4 µM]	-16%	-13%	17%[11.4 µM]
COC(=O)c1cc(=O)[nH]c(SCc2cccc(C)c2)n1	.	78	1%	-10%	-24%	.
NNC(=O)[C@@H](O)[C@H](O)[C@H](O)CO	.	.	-1%[11.4 µM]	5%	1%	-4%[11.4 µM]
Cc1ccccc1-c1nc2sc3c(c2c(=O)n1N)CCCC3	4	?	-5%	9%[38.3 µM]	25µM*	-6%
Cc1cccc(CNc2cc(-c3cccnc3)ncn2)c1	.	.	-5%	1%	?	-1%
C[C@@H]1C[C@H](C)CN(S(=O)(=O)c2cc(Cl)c(Oc3ccc([N+](=O)[O-])cc3Cl)c(Cl)c2)C1	.	.	3%[11.4 µM]	-1%	-1%	0%[11.4 µM]
CCn1c(SCC(=O)Nc2ccc(NC(=O)c3ccco3)c(OC)c2)nc2ccccc2c1=O	5	-28	-1%	13µM*	?	-20%
COc1cccc(-c2nnc3sc(-c4ccccn4)nn23)c1	11	23	-12%	17%[38.3 µM]	22µM*	-2%
C[C@H]1Cc2c(COc3ccccc3)nc3c(c2CO1)CN(C(=O)NCCc1c[nH]c2ccccc12)CC3	.	.	-1%[11.4 µM]	-2%	1%	.
N#CC(C#N)=NNc1ccc(S(=O)(=O)N2CCCCC2)cc1	.	?	-1%	14%	32µM*	.
CCOc1ccc(N(C)S(=O)(=O)c2ccc3[nH]cc(C(=O)NCC4CCCO4)c(=O)c3c2)cc1 (centres undefined)	4	?	-12%	13%[38.3 µM]	14µM*	-29%
Cc1cccc(NC(=O)Cn2c(=O)n(CCCS(=O)(=O)C3CCCCC3)c(=O)c3ccccc32)c1	4	.	.	.	.	.
COc1ccccc1CNc1ncnc2ccc(-c3ccccc3C#N)cc12	.	.	.	24%	.	34%
CSCCOC(=O)C1=C(C)Nc2ccc(C)cc2S1	2	?	-17%	32%[38.3 µM]	-14%	5µM*
Cc1cc(NC(=O)CSc2n[nH]c(-c3cccs3)n2)no1	8	?	-2%	1%[38.3 µM]	14µM*	-1%
O=C1N=C(c2ccccc2)S/C1=C\c1cccs1	8	38	-10%	7%[38.3 µM]	5.6µM*	10µM*
COc1ccccc1CNC(=O)C(CC(C)C)NC(=O)C1CCC(C)CC1 (centres undefined)	3	-102*	1%	6%[38.3 µM]	-9%	11%
O=Cc1ccc(-c2nc3ccccc3s2)o1	.	.	.	-5%	.	.
Cc1ccc(-c2c3c([nH]c(=S)c2C#N)CCCC3)o1	-9	-5	-22%	-27%[38.3 µM]	8.9µM*	?
CC(NC(=O)C1CCCC1)C1CC2CCC1C2 (centres undefined)	.	15	3%	-8%	28µM*	.
CCCCC(c1nnnn1CC1CCCO1)N1CCN(Cc2ccccc2)CC1 (centres undefined)	2	-100*	2%	9%	-11%	.
CC(C)c1ccc2oc(-c3cc(NC(=O)c4cccnc4)ccc3Cl)nc2c1	7	.	.	.	.	.
CSc1cccc(-n2c(C)cc(C(N)=O)c2C)c1	12	-14	3%	1%[38.3 µM]	4.5µM*	0%
COc1cccc(NC(=O)CN2CCN(S(=O)(=O)c3ccc(C(C)C)cc3)CC2)c1	10	-28	2%	28%[38.3 µM]	-15%	11%
SMILES	IMPase inh	PNC assembly inh	ALOX12 inhib	IMPase Li cell	HPGD inh	15-hLO-2 inh
CC(C)CC(NC(=O)C1CCC(C)CC1)C(=O)NCc1ccco1 (centres undefined)	.	.	.	14%	.	.
CCOc1ccc(CSCCNC(=S)Nc2ccccc2)cc1	16	-92*	?	5%	-10%	.
Cc1ccccc1CSCCNC(=O)c1ccccc1	.	4	-1%	7%	32µM*	.
Cc1sc2nc(SCC(=O)NCc3ccco3)[nH]c(=O)c2c1C	10	13	-8%	7%[38.3 µM]	7.9µM*	-1%
Cc1ccc(C(C)C)c(OCc2ccc(C(=O)N/N=C/c3cccc(O)c3O)cc2)c1	.	0	-1%	16%	-22%	.
COc1cccc(/C=N/NC(=O)c2cc3cc([N+](=O)[O-])ccc3s2)c1O	.	?	-3%	-5%	28µM*	.
COc1ccc(OC)c(N(CC(=O)Nc2cccnc2)S(=O)(=O)c2ccc(C)cc2)c1	2	13	12%	19%[38.3 µM]	7.1µM*	-3%
CC(C)(C)OC(=O)NCCCC1=CC2=CC(=O)C(C)(OC(=O)c3cnc4ccccc4n3)C(=O)C2=CO1 (centres undefined)	.	.	-5%	13%	-11%	.
CC(C(=O)Nc1sc2c(c1C(=O)NCc1ccco1)CCCC2)N1C(=O)c2ccccc2C1=O (centres undefined)	-6	20	-3%	25%[38.3 µM]	-9%	-11%
CCOC(=O)c1nc(Nc2ccc(C(=O)OC(C)C)cc2)c2ccccc2n1	-6	.	.	.	.	.
Cc1c(/C=C(\C#N)C(=O)Nc2cccc(Cl)c2)c2ccccc2n1Cc1ccccc1Cl	-6	.	.	.	.	.
CCn1c(SCC(=O)N2CCCc3ccccc32)nnc1-c1ccoc1C	4	-100*	2%	4%	-13%	.
NC(CCC(=O)NC(CCSC(CC(=O)O)C(=O)O)C(=O)NCC(=O)O)C(=O)O (centres undefined)	.	.	-2%	2%	-6%	5%
Cc1ccc(C(=O)Nc2cc(Cl)ccc2N2CCCCC2)s1	-4	?	-5%	20%[38.3 µM]	?	22%
O=C(C1CCC(CNc2c(N3CCCCC3)c(=O)c2=O)CC1)N1CCCCC1 (centres undefined)	4	-23	-1%	-3%[38.3 µM]	0.4µM*	5%
CC(C)Cc1cc(C(=O)Nc2ccc(F)cc2F)no1	15	-11	-3%	22%[38.3 µM]	-17%	1%
COc1ccc2ccccc2c1C1CC(=O)N2CN(Cc3ccco3)CSC2=C1C#N (centres undefined)	5	3	-13%	7%[38.3 µM]	7.9µM*	13µM*

Screening results deposited in PubChem BioAssay by National Center for Advancing Translational Sciences (NCATS).
